Test results from the supplement of paper PMC10849652.
The full data set covers some 8,800 targets. This sample favours those with a hit. About 0.5% of all pairs of compound and target were hits.

Columns and labels:
Assay in all cases: log2 fold change, soluble protein after heating vs DMSO (PISA); higher = thermal stabilisation; K562 lysate, 10 uM; active = over 0.2 and 3.5 SD of the protein, either way, in both replicates (recomputed)
ibrutinib = compound: C=CC(=O)N1CCC[C@@H](n2nc(-c3ccc(Oc4ccccc4)cc3)c3c(N)ncnc32)C1 [ibrutinib]
Outline: (§1)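 Following dounce homogenisation of K562 pellets in PBS pH 7.4 with 1 mM MgCl2, crude extract at 1 mg/mL protein was incubated for 30 min with 10 μM compound. Aliquots were then heated for 3 min over 48°C-58°C and pooled, NP-40 was added to 0.5% at 4°C, and soluble protein was recovered as the supernatant at 21,000xg for 90 min. Channel-sum-equalised TMTpro 16plex LC-MS/MS quantified this protein. Each value, from duplicates, is a log-two fold change in thermal stability relative to solvent controls.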

[1] = compound: CC(=O)c1cnc2ccc(-c3cc(Cl)c(O)c(Cl)c3)nc2c1N[C@H]1CC[C@H](CN(C)C)CC1
Outline: as §1

ralimetinib = compound: CC(C)(C)Cn1c(N)nc2ccc(-c3[nH]c(C(C)(C)C)nc3-c3ccc(F)cc3)nc21 [ralimetinib]
Outline: as §1

[2] = compound: CC(C)(O)CC(=O)NCCn1ccc2ncnc(Nc3ccc(Oc4cccc(C(F)(F)F)c4)c(Cl)c3)c21
Outline: as §1

[3] = compound: CC(C)C1=C2N=C(C=C(N2N=C1)NCC3=CC=CC=C3)NCCCCCCN
Outline: as §1

[4] = compound: CC1=C(C(CC(=O)N1)C2=CC=C(C=C2)C(F)(F)F)C(=O)NC3=C(C=C4C(=C3)C=NN4)F
Outline: as §1

[5] = compound: CC1=C(C2=C(C=C1)C(=O)C3=CC=CC=C3N2CCCN)C
Outline: as §1

[6] = compound: CC1=C(C=C(C=C1)NC(=O)C2=CC(=CC=C2)C(C)(C)C#N)NC3=CC4=C(C=C3)N=CN(C4=O)C
Outline: as §1

[7] = compound: CC1=C(C=C(C=C1)NC(=O)C2=CC(=CC=C2)N(C)C)NC(=O)C3=CC=C(C=C3)O
Outline: as §1

[8] = compound: CC1=CC=C(C=C1)SC2=C3C=C(SC3=CN=C2)C(=O)N
Outline: as §1

vemurafenib = compound: CCCS(=O)(=O)Nc1ccc(F)c(C(=O)c2c[nH]c3ncc(-c4ccc(Cl)cc4)cc23)c1F [vemurafenib]
Outline: as §1

[9] = compound: CCCS(=O)(=O)Nc1ccc(F)c(C(=O)c2c[nH]c3ncc(Cl)cc23)c1F
Outline: as §1

barasertib = compound: CCN(CCCOc1ccc2c(Nc3cc(CC(=O)Nc4cccc(F)c4)[nH]n3)ncnc2c1)CCOP(=O)(O)O [barasertib]
Outline: as §1

[10] = compound: CC[C@@H]1C(=O)N(C)c2cnc(Nc3ccc(C(=O)NC4CCN(C)CC4)cc3OC)nc2N1C1CCCC1
Outline: as §1

volasertib = compound: CC[C@@H]1C(=O)N(C)c2cnc(Nc3ccc(C(=O)N[C@H]4CC[C@H](N5CCN(CC6CC6)CC5)CC4)cc3OC)nc2N1C(C)C [volasertib]
Outline: as §1

[11] = compound: CCn1c(C(=O)N(C2CC2)C2CC2)cc2c3c(ncn3C)c(Nc3cc(C)n(C)n3)nc21
Outline: as §1

[12] = compound: CCn1cc(-c2ccnc3[nH]c(-c4cccc(CN(C)C)c4)cc23)c(-c2ccc(NC(=O)N(C)C)cc2)n1
Outline: as §1

[13] = compound: CN1CCC(CNc2ccc3ncc(-c4cccc(OC(F)(F)F)c4)n3n2)CC1
Outline: as §1

saracatinib = compound: CN1CCN(CCOc2cc(OC3CCOCC3)c3c(Nc4c(Cl)ccc5c4OCO5)ncnc3c2)CC1 [saracatinib]
Outline: as §1

sotrastaurin = compound: CN1CCN(c2nc(C3=C(c4c[nH]c5ccccc45)C(=O)NC3=O)c3ccccc3n2)CC1 [sotrastaurin]
Outline: as §1

Measured: log2 fold change

TRIM11 (UniProt Q96F44)
inactive: ibrutinib 0.008 | [1] 0.05 | ralimetinib -0.009 | [2] -0.049 | [3] -0.011 | [4] -0.067 | [5] -0.04 | [6] 0.005 | [7] -0.014 | [8] 0.036 | vemurafenib -0.049 | [9] -0.018 | barasertib -0.034 | [10] -0.001 | volasertib -0.043 | [11] 0.022 | [12] 0.024 | [13] 0.009 | saracatinib 0.024 | sotrastaurin -0.009

TBRG4 (UniProt Q969Z0)
UniProt Q969Z0, sequence (Q969Z0 whole entry, looked up): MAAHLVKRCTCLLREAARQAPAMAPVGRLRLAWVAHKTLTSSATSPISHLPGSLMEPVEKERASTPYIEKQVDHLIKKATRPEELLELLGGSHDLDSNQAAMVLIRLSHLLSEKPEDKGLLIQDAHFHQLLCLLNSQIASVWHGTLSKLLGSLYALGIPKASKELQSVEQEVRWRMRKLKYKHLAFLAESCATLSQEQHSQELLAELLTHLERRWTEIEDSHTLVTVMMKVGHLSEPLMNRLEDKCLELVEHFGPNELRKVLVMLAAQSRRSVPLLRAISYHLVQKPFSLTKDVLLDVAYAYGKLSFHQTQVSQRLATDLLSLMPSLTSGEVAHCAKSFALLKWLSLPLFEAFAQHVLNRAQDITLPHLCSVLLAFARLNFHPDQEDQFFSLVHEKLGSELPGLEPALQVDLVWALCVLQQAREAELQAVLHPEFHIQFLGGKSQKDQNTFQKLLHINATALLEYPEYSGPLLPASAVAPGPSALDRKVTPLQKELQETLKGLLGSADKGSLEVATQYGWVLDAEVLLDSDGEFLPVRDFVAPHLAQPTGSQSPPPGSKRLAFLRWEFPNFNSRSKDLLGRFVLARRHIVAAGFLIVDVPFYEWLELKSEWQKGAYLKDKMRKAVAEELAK
inactive: ibrutinib 0.014 | [1] 0.025 | ralimetinib 0.002 | [2] -0.023 | [3] -0.011 | [4] 0.001 | [5] 0.062 | [6] -0.041 | [7] 0.044 | [8] -0.023 | vemurafenib -0.016 | [9] 0.008 | barasertib 0.051 | [10] -0.075 | volasertib -0.079 | [11] 0.048 | [12] 0.052 | [13] -0.128 | saracatinib 0.026 | sotrastaurin 0.013

TUBB1 (UniProt Q9H4B7)
inactive: ibrutinib -0.005 | [1] -0.01 | ralimetinib -0.003 | [2] -0.007 | [3] 0 | [4] 0.049 | [5] 0.028 | [6] -0.036 | [7] 0.002 | [8] 0.012 | vemurafenib -0.039 | [9] 0.011 | barasertib 0.002 | [10] -0.025 | volasertib -0.087 | [11] 0.034 | [12] 0.15 | [13] -0.025 | saracatinib -0.002 | sotrastaurin -0.045

TOX4 (UniProt O94842)
inactive: ibrutinib -0.009 | [1] 0.054 | ralimetinib 0.009 | [2] -0.034 | [3] -0.008 | [4] 0.024 | [5] -0.002 | [6] 0.033 | [7] 0.023 | [8] 0.006 | vemurafenib -0.019 | [9] 0.005 | barasertib 0.017 | [10] 0.06 | volasertib -0.027 | [11] -0.018 | [12] -0.235 | [13] 0.147 | saracatinib 0.041 | sotrastaurin 0.005

UBXN6 (UniProt Q9BZV1)
inactive: ibrutinib 0.046 | [1] 0.174 | ralimetinib 0.037 | [2] -0.012 | [3] 0.019 | [4] 0.121 | [5] -0.059 | [6] -0.038 | [7] 0.031 | [8] 0.041 | vemurafenib 0.046 | [9] -0.192 | barasertib -0.007 | [10] -0.025 | volasertib -0.075 | [11] -0.001 | [12] 0.008 | [13] -0.015 | saracatinib -0.03 | sotrastaurin 0.025

TRAPPC10 (UniProt P48553)
UniProt P48553, sequence (P48553 whole entry, looked up): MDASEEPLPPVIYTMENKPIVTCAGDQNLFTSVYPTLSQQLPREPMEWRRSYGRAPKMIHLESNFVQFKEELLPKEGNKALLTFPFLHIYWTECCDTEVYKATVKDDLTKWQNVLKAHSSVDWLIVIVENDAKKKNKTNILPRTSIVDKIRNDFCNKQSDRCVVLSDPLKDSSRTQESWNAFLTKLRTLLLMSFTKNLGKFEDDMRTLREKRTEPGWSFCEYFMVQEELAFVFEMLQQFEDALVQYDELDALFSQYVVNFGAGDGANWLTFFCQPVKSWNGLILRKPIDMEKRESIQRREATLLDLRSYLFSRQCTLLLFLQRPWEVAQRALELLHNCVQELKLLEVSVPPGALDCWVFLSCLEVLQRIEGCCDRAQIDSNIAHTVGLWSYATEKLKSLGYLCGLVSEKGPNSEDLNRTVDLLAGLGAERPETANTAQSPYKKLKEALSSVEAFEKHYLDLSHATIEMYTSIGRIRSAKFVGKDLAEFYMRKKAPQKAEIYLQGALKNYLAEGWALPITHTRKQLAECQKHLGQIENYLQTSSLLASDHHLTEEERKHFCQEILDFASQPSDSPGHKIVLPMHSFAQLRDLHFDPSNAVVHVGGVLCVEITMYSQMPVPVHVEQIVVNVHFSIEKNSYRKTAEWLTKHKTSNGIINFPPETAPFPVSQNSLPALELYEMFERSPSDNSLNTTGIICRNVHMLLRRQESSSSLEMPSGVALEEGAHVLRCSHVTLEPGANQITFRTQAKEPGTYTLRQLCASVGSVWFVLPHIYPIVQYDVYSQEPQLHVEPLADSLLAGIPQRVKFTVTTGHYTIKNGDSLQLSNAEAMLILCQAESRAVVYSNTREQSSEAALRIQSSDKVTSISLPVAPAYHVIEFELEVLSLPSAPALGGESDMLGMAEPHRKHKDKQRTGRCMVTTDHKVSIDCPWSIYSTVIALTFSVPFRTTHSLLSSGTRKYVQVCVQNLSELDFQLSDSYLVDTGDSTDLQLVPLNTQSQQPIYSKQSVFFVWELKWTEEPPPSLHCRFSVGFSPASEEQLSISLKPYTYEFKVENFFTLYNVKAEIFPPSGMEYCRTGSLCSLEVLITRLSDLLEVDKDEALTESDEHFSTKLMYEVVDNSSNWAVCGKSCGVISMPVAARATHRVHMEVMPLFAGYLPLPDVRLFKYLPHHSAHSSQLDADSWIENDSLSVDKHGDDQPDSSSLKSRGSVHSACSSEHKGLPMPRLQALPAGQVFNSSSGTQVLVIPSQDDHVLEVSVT
inactive: ibrutinib -0.006 | [1] -0.004 | ralimetinib 0.025 | [2] -0.03 | [3] 0.027 | [4] 0.002 | [5] -0.029 | [6] 0.019 | [7] 0.02 | [8] -0.004 | vemurafenib 0.022 | [9] 0.009 | barasertib 0.027 | [10] -0.063 | volasertib -0.052 | [11] 0.022 | [12] -0.061 | [13] 0.071 | saracatinib 0.016 | sotrastaurin -0.039

TIMM44 (UniProt O43615)
UniProt O43615, sequence (O43615 whole entry, looked up): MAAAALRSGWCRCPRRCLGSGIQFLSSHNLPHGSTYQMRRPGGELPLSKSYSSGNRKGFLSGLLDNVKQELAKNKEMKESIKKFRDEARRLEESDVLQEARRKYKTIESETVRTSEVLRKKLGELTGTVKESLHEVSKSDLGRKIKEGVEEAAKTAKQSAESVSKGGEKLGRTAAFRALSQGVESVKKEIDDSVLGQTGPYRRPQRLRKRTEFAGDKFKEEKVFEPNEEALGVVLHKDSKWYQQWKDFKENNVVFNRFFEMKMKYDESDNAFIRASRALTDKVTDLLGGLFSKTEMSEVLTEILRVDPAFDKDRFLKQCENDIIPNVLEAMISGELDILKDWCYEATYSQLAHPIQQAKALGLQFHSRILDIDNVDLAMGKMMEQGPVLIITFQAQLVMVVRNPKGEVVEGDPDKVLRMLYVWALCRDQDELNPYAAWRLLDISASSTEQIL
inactive: ibrutinib 0.03 | [1] 0.005 | ralimetinib -0.008 | [2] -0.076 | [3] 0.013 | [4] 0.066 | [5] 0.025 | [6] -0.035 | [7] -0.005 | [8] 0.015 | vemurafenib -0.035 | [9] -0.017 | barasertib 0.07 | [10] -0.006 | volasertib -0.034 | [11] 0.022 | [12] -0.02 | [13] -0.065 | saracatinib 0.012 | sotrastaurin -0.026

UCHL5 isoform 3 (UniProt Q9Y5K5)
UniProt Q9Y5K5, sequence (Q9Y5K5 whole entry, looked up): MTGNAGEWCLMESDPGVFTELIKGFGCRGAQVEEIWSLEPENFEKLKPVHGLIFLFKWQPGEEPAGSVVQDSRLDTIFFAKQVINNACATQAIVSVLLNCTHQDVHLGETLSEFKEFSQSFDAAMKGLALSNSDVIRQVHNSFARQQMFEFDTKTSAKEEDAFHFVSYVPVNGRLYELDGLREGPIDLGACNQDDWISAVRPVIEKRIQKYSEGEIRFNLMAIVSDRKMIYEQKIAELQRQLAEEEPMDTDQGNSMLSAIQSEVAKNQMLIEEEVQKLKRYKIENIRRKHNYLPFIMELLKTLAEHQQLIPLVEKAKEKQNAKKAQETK
inactive: ibrutinib 0 | [1] -0.001 | ralimetinib 0.01 | [2] -0.008 | [3] 0.015 | [4] 0.014 | [5] 0.011 | [6] -0.029 | [7] 0.004 | [8] 0.012 | vemurafenib 0.013 | [9] 0.016 | barasertib -0.001 | [10] -0.019 | volasertib -0.017 | [11] 0.014 | [12] 0.164 | [13] -0.06 | saracatinib -0.012 | sotrastaurin -0.005

TTI2 (UniProt Q6NXR4)
inactive: ibrutinib 0.012 | [1] 0.016 | ralimetinib 0.019 | [2] -0.062 | [3] -0.004 | [4] -0.009 | [5] 0.018 | [6] -0.009 | [7] -0.015 | [8] -0.017 | vemurafenib -0.009 | [9] 0 | barasertib 0.005 | [10] -0.022 | volasertib -0.048 | [11] -0.004 | [12] 0 | [13] 0.035 | saracatinib 0.037 | sotrastaurin 0.031

TLK1 isoform 2 (UniProt Q9UKI8)
UniProt Q9UKI8, sequence (Q9UKI8 whole entry, looked up): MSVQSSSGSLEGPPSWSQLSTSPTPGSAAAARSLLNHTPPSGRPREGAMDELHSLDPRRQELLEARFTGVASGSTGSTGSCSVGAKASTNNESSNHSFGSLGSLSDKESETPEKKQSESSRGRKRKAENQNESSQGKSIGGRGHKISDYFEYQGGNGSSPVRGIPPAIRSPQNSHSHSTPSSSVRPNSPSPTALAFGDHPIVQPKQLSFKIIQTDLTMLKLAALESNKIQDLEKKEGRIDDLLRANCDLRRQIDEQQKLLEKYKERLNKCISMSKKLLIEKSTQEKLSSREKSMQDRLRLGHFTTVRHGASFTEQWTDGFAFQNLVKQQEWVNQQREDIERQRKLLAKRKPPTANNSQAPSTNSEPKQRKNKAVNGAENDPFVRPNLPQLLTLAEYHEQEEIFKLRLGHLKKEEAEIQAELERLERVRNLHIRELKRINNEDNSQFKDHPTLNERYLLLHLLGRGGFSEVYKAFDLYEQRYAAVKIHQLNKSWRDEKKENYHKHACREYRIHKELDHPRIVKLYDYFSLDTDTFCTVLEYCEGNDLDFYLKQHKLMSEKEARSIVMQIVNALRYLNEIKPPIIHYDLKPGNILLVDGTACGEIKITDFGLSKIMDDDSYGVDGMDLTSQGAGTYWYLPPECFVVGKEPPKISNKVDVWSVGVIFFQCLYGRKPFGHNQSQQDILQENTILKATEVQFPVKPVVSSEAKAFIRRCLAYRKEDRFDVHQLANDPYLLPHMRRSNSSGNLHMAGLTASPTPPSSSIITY
inactive: ibrutinib 0.017 | [1] 0.094 | ralimetinib 0.053 | [2] 0.01 | [3] 0.012 | [4] -0.002 | [5] 0.038 | [6] -0.013 | [7] -0.037 | [8] 0 | vemurafenib 0.001 | [9] -0.003 | barasertib 0.06 | [10] -0.048 | volasertib -0.078 | [11] 0.01 | [12] -0.092 | [13] 0.072 | saracatinib 0.014
active: sotrastaurin 0.393

TMEM97 (UniProt Q5BJF2)
UniProt Q5BJF2, sequence (Q5BJF2 whole entry, looked up): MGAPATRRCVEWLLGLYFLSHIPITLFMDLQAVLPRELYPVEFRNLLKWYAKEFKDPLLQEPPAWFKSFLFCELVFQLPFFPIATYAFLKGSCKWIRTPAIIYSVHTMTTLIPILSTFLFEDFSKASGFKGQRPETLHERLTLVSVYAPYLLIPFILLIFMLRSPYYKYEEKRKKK
inactive: ibrutinib 0.01 | [1] 0.012 | ralimetinib 0.004 | [2] -0.056 | [3] -0.034 | [4] -0.025 | [5] -0.032 | [6] 0.003 | [7] 0.042 | [8] -0.017 | vemurafenib 0.076 | [9] -0.027 | barasertib 0.037 | [10] 0.028 | volasertib 0.099 | [11] -0.048 | [13] 0.173 | saracatinib 0.002 | sotrastaurin -0.08
active: [12] -0.327

TUBB4B (UniProt P68371)
UniProt P68371, sequence (P68371 whole entry, looked up): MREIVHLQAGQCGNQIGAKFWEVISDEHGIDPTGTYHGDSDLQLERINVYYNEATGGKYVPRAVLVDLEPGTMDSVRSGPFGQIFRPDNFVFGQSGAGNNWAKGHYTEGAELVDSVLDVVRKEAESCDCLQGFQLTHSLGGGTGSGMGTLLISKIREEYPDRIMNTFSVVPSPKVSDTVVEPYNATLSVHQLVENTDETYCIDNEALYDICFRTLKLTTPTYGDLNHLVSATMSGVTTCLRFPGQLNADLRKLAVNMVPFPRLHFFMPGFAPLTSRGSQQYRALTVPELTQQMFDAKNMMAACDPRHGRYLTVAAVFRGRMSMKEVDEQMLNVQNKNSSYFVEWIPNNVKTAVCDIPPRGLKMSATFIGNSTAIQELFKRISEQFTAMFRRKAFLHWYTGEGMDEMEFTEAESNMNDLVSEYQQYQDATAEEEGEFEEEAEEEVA
inactive: ibrutinib -0.012 | [1] 0.029 | ralimetinib 0.026 | [2] 0.029 | [3] 0.02 | [4] 0.011 | [5] 0.022 | [6] -0.05 | [7] 0.035 | [8] 0.018 | vemurafenib 0.006 | [9] 0.004 | barasertib -0.092 | [10] -0.032 | volasertib -0.034 | [11] 0.005 | [12] -0.134 | [13] -0.011 | saracatinib 0.03 | sotrastaurin -0.021

TTC27 (UniProt Q6P3X3)
inactive: ibrutinib -0.025 | [1] 0.017 | ralimetinib -0.012 | [2] 0.046 | [3] 0.02 | [4] 0 | [5] -0.011 | [6] -0.012 | [7] 0.034 | [8] 0.042 | vemurafenib 0.015 | [9] 0.007 | barasertib 0.028 | [10] -0.07 | volasertib -0.074 | [11] 0.015 | [12] -0.085 | [13] -0.058 | saracatinib 0.055 | sotrastaurin 0.051

TXNRD2 (UniProt Q9NNW7)
inactive: ibrutinib 0.014 | [1] -0.002 | ralimetinib 0.025 | [2] -0.107 | [3] 0 | [4] 0.008 | [5] -0.038 | [6] -0.014 | [7] 0.001 | [8] 0.006 | vemurafenib -0.004 | [9] 0.036 | barasertib -0.047 | [10] 0.023 | volasertib -0.005 | [11] -0.008 | [12] -0.031 | [13] 0.082 | saracatinib 0 | sotrastaurin -0.021

TRIP13 (UniProt Q15645)
UniProt Q15645, sequence (Q15645 whole entry, looked up): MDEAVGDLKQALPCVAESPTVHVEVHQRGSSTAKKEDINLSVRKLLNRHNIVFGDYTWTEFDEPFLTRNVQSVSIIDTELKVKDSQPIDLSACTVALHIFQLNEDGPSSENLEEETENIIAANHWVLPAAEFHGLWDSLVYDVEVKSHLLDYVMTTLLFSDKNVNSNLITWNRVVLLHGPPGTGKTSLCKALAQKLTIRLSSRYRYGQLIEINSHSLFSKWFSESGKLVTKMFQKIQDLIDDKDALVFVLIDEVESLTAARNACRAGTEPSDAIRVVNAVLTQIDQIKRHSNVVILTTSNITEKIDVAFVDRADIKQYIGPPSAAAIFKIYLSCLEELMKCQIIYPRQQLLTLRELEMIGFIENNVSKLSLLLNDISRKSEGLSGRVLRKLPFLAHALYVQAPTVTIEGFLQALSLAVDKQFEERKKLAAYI
inactive: ibrutinib -0.025 | [1] -0.013 | ralimetinib 0.039 | [2] 0.023 | [3] -0.022 | [4] -0.004 | [5] 0.006 | [6] 0.029 | [7] 0.045 | [8] 0.001 | vemurafenib -0.036 | [9] 0 | barasertib 0.033 | [10] -0.083 | volasertib -0.089 | [11] 0.034 | [12] 0.003 | [13] -0.019 | saracatinib 0.008 | sotrastaurin 0.05

TRAPPC6A isoform 2 (UniProt O75865)
UniProt O75865, sequence (O75865 whole entry, looked up): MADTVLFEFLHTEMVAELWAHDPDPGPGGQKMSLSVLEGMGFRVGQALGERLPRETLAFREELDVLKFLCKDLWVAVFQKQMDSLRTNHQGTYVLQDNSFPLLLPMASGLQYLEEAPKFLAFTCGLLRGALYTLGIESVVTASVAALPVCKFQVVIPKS
active: [10] -0.288
inactive: ibrutinib -0.023 | [1] -0.011 | ralimetinib -0.027 | [2] -0.037 | [3] -0.031 | [4] -0.052 | [5] 0.012 | [6] 0.008 | [7] 0.004 | [8] -0.062 | vemurafenib -0.144 | [9] 0.027 | barasertib -0.001 | volasertib -0.035 | [11] -0.072 | [12] -0.228 | [13] -0.096 | saracatinib 0.001 | sotrastaurin -0.042
